High-throughput results (PubChem BioAssay)
AI-2 QS mod – Vibrio harveyi AI-2 quorum sensing modulators, primary screen, JMH597 strain, luminescence/OD600 ratio; 0.4% of 300,000 active; activity change, % at 7.5 µM; Vibrio harveyi JMH597 AI-2 luminescence/OD600 ratio, 9 h; stronger effect = lower value; strain lacks LuxN and CqsS sensors; 0 = neutral-control median; in the data active means activity change below about -75%, passing the limit was not always enough;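 further: luminescence divided by OD600 gain over 9 h not by final OD600 alone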
Vif imaging – HIV Vif self-association inhibitors, primary screen, imaging, HEK293T, single point. HEK293T cells, Vif self-association by quenched fluorescence, 24 h. inhibition, % at 7.49 µM. 0.35% of 340,000 active; in the data active means inhibition above about 50%, passing the limit was not always enough
PvdQ acylase – P. aeruginosa PvdQ acylase inhibitors, primary screen, biochemical, fluorescence, plate reader and imaging, single point. PvdQ acylase [Pseudomonas aeruginosa LESB58]. purified PvdQ acylase. inhibition, % at 10 µM. 0.063% of 340,000 active; in the data active means inhibition above about 30%, passing the limit was not always enough
ERp5 inh – inhibitors of ERp5-driven insulin aggregation, primary screen, biochemical, turbidity, absorbance 650 nm, single point; inhibition, % at 9.99 µM; Protein disulfide-isomerase A6 (Homo sapiens), Q15084; 0.05% of 350,000 active; 90 min;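 active means mean replicate inhibition above about 25%, with every replicate also reaching it, limit read from the data, passing the limit was not always enough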
Target sequence (Q15084 whole entry, looked up): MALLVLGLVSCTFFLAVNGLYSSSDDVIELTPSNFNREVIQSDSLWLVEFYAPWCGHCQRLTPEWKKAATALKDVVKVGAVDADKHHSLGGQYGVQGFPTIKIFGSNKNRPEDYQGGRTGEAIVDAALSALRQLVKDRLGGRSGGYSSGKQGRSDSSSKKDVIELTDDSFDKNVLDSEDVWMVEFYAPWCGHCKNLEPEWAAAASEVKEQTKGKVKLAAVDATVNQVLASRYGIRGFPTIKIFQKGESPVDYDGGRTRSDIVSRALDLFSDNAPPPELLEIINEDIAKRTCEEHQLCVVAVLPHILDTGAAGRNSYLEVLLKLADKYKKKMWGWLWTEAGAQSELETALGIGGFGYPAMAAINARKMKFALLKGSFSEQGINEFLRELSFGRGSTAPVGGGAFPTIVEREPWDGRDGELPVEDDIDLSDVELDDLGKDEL
PDI turbidity – inhibitors of human PDI, primary screen, biochemical, turbidity, single point, plate reader. PDI insulin aggregation turbidity, A650, 90 min. AID 588391, 2011. 0.052% of 350,000 active. Protein disulfide-isomerase (Homo sapiens), P07237. inhibition, % at 10 µM;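 active means mean inhibition across replicates of 30% or more, whatever share of single replicates reach that level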
JMH597 growth rt – Vibrio harveyi growth inhibition, confirmation, counter-screen for AI-2 quorum sensing project, JMH597 strain, OD600 absorbance; AID 2726, 2010; 9 h; lacks LuxN and CqsS sensors; 1% of 750 active; shares compounds with AI-2 QS mod; growth inhibition, % at 7.5 µM;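 active means every replicate shows growth inhibition above 50%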
BB721 lum counter – luminescence inhibition in constitutive-on V. harveyi, confirmation, counter-screen for LuxS inhibitor project, strain BB721, luminescence readout | 95% of 750 active | inhibition, % at 7.5 µM | Vibrio harveyi BB721 luminescence, 9 h | shares compounds with AI-2 QS mod;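 active means inhibition above about 80% in every replicate, not just on average, limit read from the data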
BB721 growth – growth inhibition of V. harveyi BB721, confirmation, cytotoxicity control for AI-2 quorum sensing inhibitors, strain BB721, absorbance OD600; shares compounds with AI-2 QS mod; Vibrio harveyi BB721 growth, 9 h; growth inhibition, % at 7.5 µM; 3% of 750 active;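 active means every replicate shows growth inhibition above 50%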
JMH597 AI-2 mod – Vibrio harveyi AI-2 signaling luminescence modulation – JMH597 strain, confirmation. shares compounds with AI-2 QS mod. Vibrio harveyi JMH597 AI-2 quorum sensing luminescence, 9 h; luxN and CqsS knockout, AI-2 only. inhibition, % at 7.5 µM. 97% of 750 active;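 active means every replicate shows more than 75% inhibition of signal versus neutral control wells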
Large screens that a line does not name were inactive (follow-up assays come after a bar, where shown). Hits are enriched below; roughly 0.64% of the tested compounds scored in any of these assays.

c1ccc(CSc2nnc(-c3ccco3)o2)cc1	AI-2 QS mod -87 | JMH597 growth rt inactive | BB721 lum counter 95 | BB721 growth inactive | JMH597 AI-2 mod 96
Cc1ccc(-c2[nH]ncc2C(=O)c2ccc(Br)cc2)c(O)c1	AI-2 QS mod -95 | JMH597 growth rt inactive | BB721 lum counter 97 | BB721 growth inactive | JMH597 AI-2 mod 98
CN(C)C(=O)c1cccc(-c2ccccc2[C@@H]2[C@@H](C#N)N(C(=O)C3CCCC3)[C@@H]2CO)c1	none (no result: AI-2 QS mod, Vif imaging, PvdQ acylase, PDI turbidity)
CCC(=O)Nc1ccc2c(c1)C(=O)N(C)C[C@H](OC)[C@H](C)CN(C(=O)C1CC1)[C@H](C)CO2	none (no result: AI-2 QS mod, Vif imaging, PvdQ acylase, PDI turbidity)
O=[N+]([O-])c1ccc(NC2CCCC2)cc1	AI-2 QS mod -83 (no result: ERp5 inh) | JMH597 growth rt inactive | BB721 lum counter 93 | BB721 growth inactive | JMH597 AI-2 mod 94
Brc1ccc(CSc2nnc(-c3ccco3)o2)cc1	none
CCc1c(C)nc2ncnn2c1Nc1ccccc1C	none
COCC(=O)Nc1ccc2c(c1)[C@@H]1C[C@@H](CC(=O)NCC3CC3)O[C@@H](CO)[C@@H]1O2	none (no result: AI-2 QS mod, Vif imaging, PvdQ acylase, PDI turbidity)
O=C(Nc1ccccc1F)N[C@@H]1C=C[C@H](CC(=O)N2CCCCC2)O[C@H]1CO	none (no result: AI-2 QS mod, Vif imaging, PvdQ acylase, PDI turbidity)
O=C(Cn1c(=O)oc2cc(S(=O)(=O)NCc3ccccc3)ccc21)NCc1ccco1	AI-2 QS mod inconclusive | JMH597 growth rt inactive | BB721 lum counter 100 | BB721 growth inactive | JMH597 AI-2 mod 100
COc1cc(NC(=O)Cn2ncc(Cl)c(Cl)c2=O)c(C)cc1[N+](=O)[O-]	AI-2 QS mod -80 | JMH597 growth rt inactive | BB721 lum counter 93 | BB721 growth inactive | JMH597 AI-2 mod 94
Cc1cccc(NC(=O)CO/N=C/c2ccc3c(c2)OCO3)c1	AI-2 QS mod -89 (no result: ERp5 inh) | JMH597 growth rt inactive | BB721 lum counter 96 | BB721 growth inactive | JMH597 AI-2 mod 97
O=S(=O)(N[C@@H]1CC[C@@H](CCn2cc(C3(O)CCCC3)nn2)O[C@H]1CO)c1ccc(Cl)cc1	none (no result: AI-2 QS mod, Vif imaging, PvdQ acylase, PDI turbidity)
COc1ccc(-c2noc(CCc3ccccc3)n2)cc1	AI-2 QS mod inconclusive | JMH597 growth rt inactive | BB721 lum counter 94 | BB721 growth inactive | JMH597 AI-2 mod 97
Cc1ccc(CSc2nnc(-c3ccco3)o2)cc1	AI-2 QS mod -82 (no result: ERp5 inh) | JMH597 growth rt inactive | BB721 lum counter 96 | BB721 growth inactive | JMH597 AI-2 mod 98
CC(C)CC(=O)/C=C/n1c(=S)oc2ccccc21	AI-2 QS mod -86 | JMH597 growth rt inactive | BB721 lum counter 93 | BB721 growth inactive | JMH597 AI-2 mod 93
O=C(/C=C/c1cccs1)NCc1ccccc1	AI-2 QS mod -90 | JMH597 growth rt inactive | BB721 lum counter 97 | BB721 growth inactive | JMH597 AI-2 mod 97
O=C(Nc1cccc(F)c1)N1CC(=O)N2[C@H](CO)[C@@H](c3ccc(Br)cc3)[C@H]2C1	none (no result: AI-2 QS mod, Vif imaging, PvdQ acylase, PDI turbidity)
Cc1noc(C)c1NC(=O)N(C)C[C@@H]1OCCCC[C@H](C)Oc2ccc(NC(=O)Cc3ccccc3)cc2C(=O)N([C@@H](C)CO)C[C@@H]1C	none (no result: AI-2 QS mod, Vif imaging, PvdQ acylase, PDI turbidity)
CCCNC(=O)C[C@H]1CC[C@@H]2[C@@H](COc3ccc(NC(=O)Nc4ccccc4F)cc3C(=O)N2C)O1	none (no result: AI-2 QS mod, Vif imaging, PvdQ acylase, PDI turbidity)
CCCCOC(=O)Nc1ccc(S(=O)(=O)Nc2ncccn2)cc1	AI-2 QS mod -91 | JMH597 growth rt inactive | BB721 lum counter 96 | BB721 growth inactive | JMH597 AI-2 mod 97
Cc1ccc(NC(=O)Cn2nnc3ccccc3c2=O)cc1C	AI-2 QS mod -93 | JMH597 growth rt inactive | BB721 lum counter 99 | BB721 growth inactive | JMH597 AI-2 mod 99
O=C(O)c1ccc(N/N=C/c2ccc(-c3ccc(Cl)cc3Cl)o2)cc1	AI-2 QS mod -90 | JMH597 growth rt inactive | BB721 lum counter 98 | BB721 growth inactive | JMH597 AI-2 mod 97
Cc1ccc(CNC(=O)C2CCN(S(=O)(=O)c3cccnc3)CC2)cc1	AI-2 QS mod inconclusive | JMH597 growth rt inactive | BB721 lum counter 93 | BB721 growth inactive | JMH597 AI-2 mod 95
COC(=O)N/N=C/c1ccc(-c2ccc(Cl)cc2Cl)o1	none
O=C(NCC[C@@H]1CC[C@@H](NC(=O)Nc2cc(F)ccc2F)[C@@H](CO)O1)Nc1ccc(F)cc1	none (no result: AI-2 QS mod, Vif imaging, PvdQ acylase, PDI turbidity)
COc1ccc(-c2cn(C[C@@H](Cc3ccccc3)NC(=O)Nc3ccccc3)nn2)cc1OC	none (no result: AI-2 QS mod, Vif imaging, PvdQ acylase, PDI turbidity)
COC(=O)c1cccc(NC(=O)CN2C(=O)c3ccccc3C2=O)c1	AI-2 QS mod -97 | JMH597 growth rt inactive | BB721 lum counter 100 | BB721 growth inactive | JMH597 AI-2 mod 100
COc1cccc(CNC(=O)C[C@@H]2C=C[C@@H](NC(=O)C3CCOCC3)[C@H](CO)O2)c1	none (no result: AI-2 QS mod, Vif imaging, PvdQ acylase, PDI turbidity)
O=C(O)c1ccccc1C(=O)Nc1ccc(Oc2cccc3ccccc23)cc1	none
CN(C)S(=O)(=O)c1ccc(NC(=S)NC(=O)Cc2ccccc2)cc1	AI-2 QS mod -86 | JMH597 growth rt inactive | BB721 lum counter inactive | BB721 growth inactive | JMH597 AI-2 mod inactive
Cn1c(=O)n(C)c2cc(NC(=O)CCl)ccc21	AI-2 QS mod -88 (no result: ERp5 inh) | JMH597 growth rt inactive | BB721 lum counter 87 | BB721 growth inactive | JMH597 AI-2 mod 89
O=C(C[C@H]1CC[C@H]2[C@@H](COC[C@@H](O)CN2CC2CC2)O1)NCc1ccc(Cl)cc1	none (no result: AI-2 QS mod, Vif imaging, PvdQ acylase, PDI turbidity)
Cc1cccc(-c2noc(Cc3ccc(Cl)cc3)n2)c1	none (no result: ERp5 inh)
COc1ccc2c3c(n(C)c2c1)[C@H](CO)N(C(C)=O)CC31CCN(C(=O)c2ccccc2)CC1	none (no result: AI-2 QS mod, Vif imaging, PvdQ acylase, PDI turbidity)
O=C(/C=C/c1ccc(F)cc1)NCc1cccs1	AI-2 QS mod -90 (no result: ERp5 inh) | JMH597 growth rt inactive | BB721 lum counter 95 | BB721 growth inactive | JMH597 AI-2 mod 96
c1ccc(OCCCc2nc(-c3cccnc3)no2)cc1	AI-2 QS mod -93 (no result: ERp5 inh) | JMH597 growth rt inactive | BB721 lum counter 98 | BB721 growth inactive | JMH597 AI-2 mod 99
